# Source: PubChem
# NLRP3 yeast inh: blocks the NALP3 inflammasome reconstituted in yeast; Yeast reconstituted NLRP3/ASC/caspase-1, beta-gal luminescence, 24 h; inhibition, % at 10 µM; actives 0.39% (n = 330,000); AID 2825;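 active means inhibition of 50% or more; inactive means inhibition below 50%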;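 further: plate controls were induced DMSO wells for no effect and uninduced yeast grown without galactose for full effect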
# PolyA inh: inhibitors of polyadenylation in S. cerevisiae. AID 1875. S. cerevisiae SKY197-pL101 polyadenylation reporter, beta-gal luminescence; efflux-impaired pdr1/pdr3 knockout yeast; score 100 = 6 SD above DMSO. actives 0.02% (n = 300,000). activity score, % at 12 µM;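 active means lowest replicate activity score at least 50, where 100 means six control SD above control mean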;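 further: yeast exposed to compound for 9 h at 30 °C; higher score means more reporter readthrough which indicates perturbed polyadenylation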
# SUMO Mot1 rescue: inhibitors of SUMOylation pathway: yeast Mot1-301 growth rescue; S. cerevisiae Mot1-301 growth rescue, ATP luminescence, 38.5C; percent above DMSO median, 100 means doubled; growth rescue, % at 18.8 µM; actives 1% (n = 320,000); AID 2716;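 active means every valid replicate shows activation above 250% relative to neutral control wells; inactive means the rest, any valid replicate at or below 250%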;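 further: OY570 slx delta 5 strain wells were the positive control but not used for scaling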
# NALP1 inh: NALP1 inhibition | actives 0.61% (n = 280,000) | inhibition, % at 10 µM | AID 2071 | S. cerevisiae NALP1/ASC/caspase-1 growth, X-gal OD620, 72 h; in the data active means inhibition mostly above about 24%, no sharp cut-off; inactive means mostly below about 32%
# Yeast Mot1 SUMO: yeast SUMO pathway inhibition in dose response; shares compounds with SUMO Mot1 rescue; S. cerevisiae Mot1-301 galactose growth, ATP luminescence, 24 h; -100 = growth of slx-deleted rescue strain; growth activity, percent, % at 42 µM; 2,300 tested, under 10 active;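 active means Signal drops as the depositor expects, and the fitted half-maximal dose is no more than ten times the top valid tested dose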;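 further: more negative values mean stronger growth rescue toward the control strain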
# Numbers without * were called inactive; . = no result given; + = active, no number; [ ] = dose if it differs, or a comment. Shown are actives, neighbours in structure and some others; about 1.8% of the full set was active somewhere.
SMILES,NLRP3 yeast inh,PolyA inh,SUMO Mot1 rescue,NALP1 inh,Yeast Mot1 SUMO
CC1(C)Cc2cccc(OCC(=O)N3CCN(c4ccccc4F)CC3)c2O1,24.9,16.7,-3.8,.,.
CCc1nnc(NC(=O)CSc2nnc(CNC(=O)c3ccccc3F)n2C)s1,0.8,-2.6,-4.1,14.0,.
N=c1n(CCN2CCOCC2)c2ccccc2n1CC(O)COc1ccccc1 (stereo unspecified),15.3,10.8,-14.4,15.6,.
Cc1cccc(CSCc2ccc(C(=O)O)o2)c1,9.8,-3.6,-5.2,18.5,.
c1ccc(-c2nc(NCc3ccco3)c3ccccc3n2)nc1,21.4,-6.1,504.9*,20.7,-0.1
O=C(COC(=O)Cc1ccsc1)NC1CCCCCC1,4.4,4.1,609.1*,6.2,-0.6
COc1ccc2cc3cc(C(=O)Nc4ccccc4N4CCN(C)CC4)oc3nc2c1,39.0,-10.2,94.8,-1.5,.
Clc1ccc(OCCCCN2CCCCC2)cc1,13.4,-16.4,36.9,24.0,.
CCOC(=O)C1CC(c2ccccc2)=NNC1=O (stereo unspecified),-2.8,-2.2,503.8*,0.5,0.2
COc1cccc(NC(=O)NCCc2ccc(Cl)cc2)c1,12.1,5.4,0.9,28.5,.
COCC(C)n1c(SCC(=O)NNC(=O)c2ccccc2)nc2ccccc2c1=O (stereo unspecified),4.9,14.8,439.2*,6.8,-0.1
CC(C)(C)Cc1nc(-c2ccccn2)no1,14.9,10.1,391.9*,-10.1,0.1
COc1cccc(NC(=O)COC(=O)Cc2ccccc2[N+](=O)[O-])c1,13.8,-10.7,-3.3,-7.8,.
Cn1c(CN2CCOCC2)nnc1SCC(N)=O,8.1,8.4,538.2*,-4.4,0.8
Nc1c(C(=O)NC2CCCC2)sc2nc(-c3cccs3)ccc12,10.4,-24.0,.,12.1,.
COc1ccc(C(=O)Nn2c(SCC(=O)NCc3ccccc3)nc3ccccc3c2=O)cc1,0.6,-10.3,+,38.5*,0.0
CC(C)C[C@H]1CN=C(Nc2ccccc2)N1CCCC1CCCC1,25.5,-11.4,-14.8,8.1,.
Cc1nn(-c2ccccc2)c(N)c1N=Nc1cccc(S(=O)(=O)N2CCOCC2)c1,18.2,-7.1,386.7*,.,-0.9
CN(C)c1ccc(CN(Cc2ccco2)C(=O)c2ccco2)cc1,25.2,0.6,365.8*,39.3,0.4
CCCn1c(=O)c2ccccc2n2c(SCC(=O)N3CCc4ccccc4C3)nnc12,15.4,-4.9,433.5*,34.8,-0.4
Cc1cc2c(cc1C)-c1nnc(-c3ccc4ccccc4n3)n1C(C)(C)C2,24.2,7.9,643.8*,-0.3,0.2
OC(c1ccc(Cl)cc1)C(O)c1nc2ccccc2[nH]1 (stereo unspecified),-11.3,-11.0,-3.2,-9.0,.
CNc1nc(C)c(C(C)=O)cc1C#N,6.8,11.4,2.0,3.0,.
CCCCn1c(/C=N/Nc2nc3ccccc3[nH]2)nc2ccccc21,45.8,-44.9,418.1*,32.0,-0.3
CCOC(=O)C1=C(C)NC(=O)CC1c1cc2c(cc1[N+](=O)[O-])OCO2 (stereo unspecified),3.7,4.9,936.9*,25.4,-0.5
SMILES,NLRP3 yeast inh,PolyA inh,SUMO Mot1 rescue,NALP1 inh,Yeast Mot1 SUMO
CN(C)c1ccc(C2CNC(c3ccc(Cl)c([N+](=O)[O-])c3)c3[nH]c4ccccc4c32)cc1 (stereo unspecified),16.5,-5.5,-7.6,.,.
Cc1[nH]c2ccccc2c1C1(O)C(=O)N(Cc2ccc3c(c2)OCO3)c2ccccc21 (stereo unspecified),14.6,-54.8,14.0,20.3,.
CCOC(=O)C1CCN(Cc2ccc(OC)c(C)c2OC)CC1,5.1,-6.5,-11.6,9.9,.
CC(C)C(OC(=O)CN1C(=O)COc2ccccc21)C(=O)NC1CCCC1 (stereo unspecified),13.5,-3.0,783.7*,5.0,-0.2
COc1ccccc1CNC(=O)CC(C)C,-7.9,3.4,-9.8,8.3,.
Cc1ccc(-c2nc(CS(=O)(=O)CC(=O)NC3CCCCC3C)c(C)o2)cc1 (stereo unspecified),19.6,7.9,698.6*,-9.4,0.9
O=C(Nc1cnn(Cc2ccc(Cl)cc2)c1)c1ccc([N+](=O)[O-])cc1,23.2,7.3,390.2*,-2.9,0.7
COC(=O)c1ccc(Oc2ccc3nnc(C)n3n2)cc1,16.7,-8.2,1.2,-8.4,.
COc1ccc(-c2nc(NC(=O)CCNC(=O)c3ccco3)sc2C)cc1,-1.6,4.2,368.0*,-9.3,0.3
CC[C@]12CCCN3CCc4c(n(c5ccccc45)C(=O)C1)[C@@H]32,20.7,.,-20.9,.,.
COC(=O)C1=C(C)N(CCCC(=O)O)C(=O)NC1c1ccc2c(c1)OCO2 (stereo unspecified),9.3,0.3,496.6,.,.
CCN(CC)S(=O)(=O)c1ccc(C(=O)/C=C/c2ccc(-c3ccc([N+](=O)[O-])cc3)o2)cc1,9.6,23.1,40.2,.,.
CCOc1ccccc1C(=O)NC(C(=O)NCc1ccccc1OC)C(C)C (stereo unspecified),14.0,-14.5,-12.7,1.8,.
CCn1cc(CCCC(=O)NCc2ccccc2OC)c2ccccc21,17.4,-1.5,888.5*,-14.4,-0.3
O=C(NC1CC1)c1ccc(NS(=O)(=O)c2ccccc2)cc1,12.1,-2.8,8.7,24.0,.
O=C(Cc1cccs1)Nc1cccc(-c2nnc(-c3ccco3)o2)c1,10.4,-2.5,522.2*,7.0,-0.9
Fc1ccc(N2CCN(C3CCC(c4ccccc4)CC3)CC2)cc1 (stereo unspecified),29.3,-71.7,-11.9,.,.
CSc1ccc(CN2CCN(S(=O)(=O)Cc3ccccc3)CC2)cc1,39.5,-48.1,379.4*,22.6,-0.8
O=C(NCc1ccco1)c1ccc(Br)c(S(=O)(=O)N2CCCCC2)c1,20.2,-21.2,584.5*,-4.3,1.9
O=C(C1CCCC1)N1CCCC(Nc2ccc(F)cc2)C1 (stereo unspecified),3.7,-13.8,1.1,-8.4,.
CN1C(=S)SC2CS(=O)(=O)CC21C (stereo unspecified),-12.1,18.8,516.8*,1.0,-0.2[21 µM]
CC(=O)Nc1nn(C)c2nc3ccc(C)cc3cc12,13.0,0.0,479.1*,18.1,0.3
O=C(CSc1nnc(-c2ccc(Br)cc2)o1)Nc1cccc2ccccc12,9.5,-5.7,663.4*,13.7,0.0
CC(C)(C)NC(=O)COC(=O)CCC(=O)c1ccc(Cl)cc1,9.4,1.7,-6.5,-11.4,.
CC(C)Cc1cc(C(=O)N2CCCC(CCC(=O)N(C)CCc3ccccn3)C2)no1 (stereo unspecified),-4.4,10.5,15.5,15.3,.
CCOc1ccc(N2C(=O)CC(N3CCOCC3)C2=O)cc1 (stereo unspecified),-8.1,-0.1,-2.8,26.6,.
CN(C(=O)c1cccc(N2C(=O)C3CC=CCC3C2=O)c1)C1CCCCC1 (stereo unspecified),1.5,-6.8,7.9,.,.
COc1cc(NC(=O)[C@H]2CCCN2S(=O)(=O)c2cccc3cccnc23)cc(OC)c1OC,-1.0,.,-1.2,.,.
Cc1ccc(/C=C/C(=O)OCC(=O)N(CC(C)C)c2c(N)n(Cc3ccccc3)c(=O)[nH]c2=O)o1,11.1,-4.0,811.6*,.,-0.1[21 µM]
S=C(NCCc1ccccc1)Nc1ccccc1Cl,29.9,-6.9,529.9*,34.4,0.1
